The campaign covered roughly 310,000 compounds. About 14,000 (4.5%) showed an effect of 50% or more. The effect is printed as a negative number. The full list was thinned out, with strong results kept by preference.
The compounds below were run against human ether-à-go-go-related gene (hERG) potassium channel (human, UniProt Q12809) (assay: primary screen, population patch clamp on CHO cells stably expressing hERG; higher = less effect of the substance).
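Note: peak tail current of the secondary pulse compared with the same well before compound.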

human ether-à-go-go-related gene (hERG) potassium channel, sequence (Q12809 whole entry, looked up): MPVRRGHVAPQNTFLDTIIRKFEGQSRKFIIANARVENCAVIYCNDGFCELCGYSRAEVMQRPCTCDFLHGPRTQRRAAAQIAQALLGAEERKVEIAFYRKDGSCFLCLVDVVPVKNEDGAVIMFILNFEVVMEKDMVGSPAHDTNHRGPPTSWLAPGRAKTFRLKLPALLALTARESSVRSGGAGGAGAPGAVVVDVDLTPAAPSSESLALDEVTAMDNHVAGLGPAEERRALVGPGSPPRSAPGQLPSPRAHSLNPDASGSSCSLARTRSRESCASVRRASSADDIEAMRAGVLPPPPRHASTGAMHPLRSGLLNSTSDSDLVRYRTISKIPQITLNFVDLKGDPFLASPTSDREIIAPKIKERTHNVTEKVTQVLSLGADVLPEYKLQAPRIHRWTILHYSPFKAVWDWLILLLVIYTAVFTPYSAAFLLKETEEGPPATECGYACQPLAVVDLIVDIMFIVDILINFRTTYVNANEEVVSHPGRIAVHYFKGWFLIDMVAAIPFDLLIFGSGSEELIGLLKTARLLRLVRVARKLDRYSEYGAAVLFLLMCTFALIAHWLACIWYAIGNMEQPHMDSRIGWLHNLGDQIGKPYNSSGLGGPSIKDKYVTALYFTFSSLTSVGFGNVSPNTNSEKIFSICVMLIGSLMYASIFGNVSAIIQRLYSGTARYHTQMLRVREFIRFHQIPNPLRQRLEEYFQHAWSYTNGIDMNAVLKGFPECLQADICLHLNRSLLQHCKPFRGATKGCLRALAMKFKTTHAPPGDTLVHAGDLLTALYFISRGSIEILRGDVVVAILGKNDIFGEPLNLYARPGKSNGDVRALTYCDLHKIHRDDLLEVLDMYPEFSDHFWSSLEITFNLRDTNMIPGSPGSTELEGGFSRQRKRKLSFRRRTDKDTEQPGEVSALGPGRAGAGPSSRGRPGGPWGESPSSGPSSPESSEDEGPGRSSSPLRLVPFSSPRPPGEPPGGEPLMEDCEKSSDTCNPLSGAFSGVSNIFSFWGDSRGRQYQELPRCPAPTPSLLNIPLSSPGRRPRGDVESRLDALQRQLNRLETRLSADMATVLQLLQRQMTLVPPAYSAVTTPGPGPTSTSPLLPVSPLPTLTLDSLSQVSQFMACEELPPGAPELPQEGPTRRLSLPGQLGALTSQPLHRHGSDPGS

Row | Structure (SMILES) | hERG current change (%, negative = inhibition) at 10uM
1 | O=C(O)CC[N+](=O)[O-] | 15.3%
2 | O=C(CSc1nccn1-c1ccc(Cl)cc1)N1CCCc2ccccc21 | -11.7%
3 | CC(=O)NCCc1ccc(S(=O)(=O)NCc2ccc3c(c2)OCO3)cc1 | 2.45%
4 | O=[N+]([O-])c1cccc(-c2c(-c3ccccc3)ncc3cc(F)ccc23)c1 | 0.428%
5 | O=C(CCCCn1c(=S)[nH]c2ccsc2c1=O)NCc1ccco1 | 16.6%
6 | Cc1ccc(CNC(=O)CN2C(=O)COc3ccc(C)cc32)cc1 | -5.06%
7 | O=C(N/C(=C/c1ccccc1F)C(=O)N1CCCCC1)c1ccccc1 | 10.1%
8 | O=C(NCc1ccccc1F)C1CCN(S(=O)(=O)c2ccccc2)CC1 | -12.1%
9 | O=C(Cn1cncn1)N/N=C/c1cc([N+](=O)[O-])ccc1O | 1.67%
10 | Clc1ccc(N2CCCCCC2)nn1 | 4.93%
11 | O=C(NCc1ccc2c(c1)OCO2)Nc1ccc([N+](=O)[O-])cc1 | 21.1%
12 | C=CCC1C=CCC(CC=C)N1C(=O)c1ccccc1[N+](=O)[O-] (stereo not drawn) | -3.17%
13 | O=C(NCC1CCN(C(=O)c2ccc([N+](=O)[O-])cc2)CC1)c1ccc([N+](=O)[O-])cc1 | -71.3%
14 | O=C(CN(Cc1ccc(Cl)cc1)C(=O)CN1C(=O)COc2ccccc21)NC1CCCC1 | 15%
15 | CCC(O)(CCN1CCCCC1)c1ccccc1 (stereo not drawn) | -5.84%
16 | CCCN(CC(=O)Nc1c(C)cccc1CC)C(=O)SCC | 10%
17 | O=c1[nH]c(CN2CCN(S(=O)(=O)/C=C/c3ccccc3)CC2)nc2ccccc12 | -66.5%
18 | CCCC(=O)NC(C)c1nc2ccccc2n1C(C)C (stereo not drawn) | 8.05%
19 | Fc1cnc(Cl)nc1N1CCN(c2ccccc2)CC1 | -17.4%
20 | CC(C)OP(=O)(OC(C)C)C(NC(=O)c1ccccc1Br)C(N)=O (stereo not drawn) | 3.63%

Row | Structure (SMILES) | hERG current change (%, negative = inhibition) at 10uM
21 | O=C(NCC(c1ccco1)N1CCOCC1)c1cccc([N+](=O)[O-])c1 (stereo not drawn) | 12.7%
22 | Cn1cc(CN2CCCC(C(=O)Nc3cccc(-n4cccn4)c3)C2)cn1 (stereo not drawn) | -5.79%
23 | CCC(CNc1cc(OC)cc2cccnc12)NC1CCCCC1 (stereo not drawn) | -26.2%
24 | COCCCNC(=S)N1CCN(c2ccc([N+](=O)[O-])cc2)CC1 | -68%
25 | CCCCCCCCCCCC(=O)N/N=C/c1ccco1 | -11.2%
26 | Cl.O=C(CCCN1CCOC(c2ccccc2)C1)c1ccc(F)cc1 (stereo not drawn) | -60.7%
27 | O=C1CC(C(F)(F)C(F)(F)C(F)(F)F)=Nc2ccccc2N1 | -15.1%
28 | C=CCn1c(Cc2cccs2)nnc1SCC(=O)NCc1ccco1 | -1.47%
29 | CC(=O)N1N=C(c2ccc(Cl)cc2)CC1c1ccc([N+](=O)[O-])cc1 (stereo not drawn) | 11.8%
30 | Cc1ccc(N(CC2CO2)S(=O)(=O)c2ccc([N+](=O)[O-])cc2)cc1 (stereo not drawn) | -69.3%
31 | O=C(N/N=C/c1cccnc1)c1ccccc1OCc1ccc(Cl)cc1 | -38.4%
32 | COc1cc(C(=O)NCCNC(=O)c2ccc(C)nc2)cc(OC)c1OC | 11.8%
33 | Cc1nc2c(C)cccc2c2c1CCN2c1ccccc1F | -62.4%
34 | O=C(NCCCN1CCOCC1)c1ccc(Sc2ccccc2Cl)c([N+](=O)[O-])c1 | -22.7%
35 | O=C(NCCCN1CCCC1=O)Nc1ccc(F)c(Cl)c1 | -1.92%
36 | O=C1CC2(CCN(C(=O)c3ccc([N+](=O)[O-])cc3)CC2)Oc2ccccc21 | -87.9%
37 | CC(=O)NCC1CCCN(Cc2cn(-c3ccccc3)nc2-c2ccc3c(c2)OCO3)C1 (stereo not drawn) | -45.9%
38 | Cc1cc(NC(=O)CCN2CCN(Cc3ccccc3)CC2)ccc1Br.Cl | -28%
39 | COc1ccc(OCC(=O)NCCS(=O)(=O)N2CCN(c3ccc(F)cc3)CC2)cc1 | -8.69%
40 | Cc1ccc(C(=O)OCC(=O)Nc2cc(S(C)(=O)=O)ccc2Cl)cc1S(=O)(=O)N1CCCCC1 | -26.9%

Row | Structure (SMILES) | hERG current change (%, negative = inhibition) at 10uM
41 | CCc1ccc(CN2CCCC(CNC(=O)c3cccc(OC)c3OC)C2)cc1 (stereo not drawn) | -54.1%
42 | CCN(CC)CCCN=C(C)C1=C(O)c2ccccc2C1=O | -41.2%
43 | Cc1cc(C)n(-c2nc3c(c(=O)[nH]c(=O)n3C)n2CC(O)COc2ccccc2C)n1 (stereo not drawn) | -31.9%
44 | Cc1ccc(S(=O)(=O)N2CCN(CC(O)COc3ccccc3)CC2)cc1 (stereo not drawn) | -16.2%
45 | CCOCCCN(C)C1CCN(C(=O)c2oc3ccccc3c2NC(=O)Cc2ccc([N+](=O)[O-])cc2)CC1 | -81.5%
46 | CCS(=O)(=O)N1CCN(c2cnn(-c3ccccc3)c(=O)c2Cl)CC1 | -29%
47 | CC(C)(C)c1ccc(C(=O)OCCN2CCCCC2)cc1.Cl | -47.6%
48 | CN(CC(=O)Nc1ccccc1Cl)C(=O)COC(=O)CNC(=O)c1ccc(Br)o1 | -61.4%
49 | CN(C)S(=O)(=O)c1cccc(NC(=O)Cn2cnc3ccccc3c2=O)c1 | 8.28%
50 | Cn1c(=O)[nH]c(=O)c2c1nc(N1CCN(CCO)CC1)n2Cc1ccccc1Cl | -6.38%
51 | N#Cc1ccccc1NC(=O)CSc1ccc([N+](=O)[O-])cn1 | 13.1%
52 | O=C(COC(=O)c1ccc(O)cc1)NC1CCCC1 | 14%
53 | O=C(c1ccc(Br)o1)N1CCN(c2ccccc2F)CC1 | -4.94%
54 | C=CCn1c2ccccc2c2nnc(SCc3ccc4nonc4c3)nc21 | 0.592%
55 | Cc1ccc(OCCC(=O)O)cc1 | 13.4%
56 | Cc1ccc(C(=O)N(Cc2cccs2)C2CCS(=O)(=O)C2)cc1 (stereo not drawn) | 0.98%
57 | O=C(NC1CCN(Cc2ccccc2)CC1)C1CCN(c2nnc(-n3cccc3)s2)CC1 | -59%
58 | CCCCCn1c(CN2CCN(Cc3ccccc3)CC2)nc2c1c(=O)n(C)c(=O)n2C | -68%
59 | CN(C)C(CNC(=O)c1cc(S(=O)(=O)N(C)c2ccc(F)cc2)ccc1Cl)c1ccco1 (stereo not drawn) | -28.3%
60 | COc1ccccc1N1CCN(c2ncnc3c2oc2ccccc23)CC1 | 6.73%

From paper PMC4336329 (PLoS ONE, 2015)
